Data published in PubChem BioAssay (NCI).
“And” between values parts separate entries of the source, which are not always exact repeats. Equal values may be shown once. This is part of a sample that, as a whole, favours compounds with a hit. Of some 83,000 tested, about 20% had one in any assay.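 The test compound was applied at a single concentration to cells in 96-well plates for 48 hours, and percent growth was recorded.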

Columns and labels:
Assay in all cases: NCI-60 one-dose screen, 48 h (100 = growth as untreated, 0 = no growth, -100 = all killed)
Conditions in all cases: 10 µM unless noted; active means growth percent below 10; inactive means the rest
SR leukemia = system: SR leukemia
RPMI-8226 leukemia = system: RPMI-8226 leukemia
OVCAR-8 ovarian = system: OVCAR-8 ovarian
OVCAR-5 ovarian = system: OVCAR-5 ovarian
OVCAR-4 ovarian = system: OVCAR-4 ovarian
SK-OV-3 ovarian = system: SK-OV-3 ovarian
IGROV1 ovarian = system: IGROV1 ovarian
OVCAR-3 ovarian = system: OVCAR-3 ovarian
HS 578T breast = system: HS 578T breast
NCI/ADR-RES ovarian = system: NCI/ADR-RES ovarian
T-47D breast = system: T-47D breast
BT-549 breast = system: BT-549 breast
MDA-MB-435 melanoma = system: MDA-MB-435 melanoma
MCF7 breast = system: MCF7 breast
HCT-116 colon = system: HCT-116 colon
HCC-2998 colon = system: HCC-2998 colon
KM12 colon = system: KM12 colon
SW-620 colon = system: SW-620 colon

Measured: growth

COC(=O)c1ccccc1Cl
inactive: SR leukemia 96.4% | RPMI-8226 leukemia 113% | OVCAR-8 ovarian 102% | OVCAR-5 ovarian 106% | OVCAR-4 ovarian 103% | SK-OV-3 ovarian 105% | IGROV1 ovarian 105% | OVCAR-3 ovarian 105% | HS 578T breast 108% | NCI/ADR-RES ovarian 109% | T-47D breast 94% | BT-549 breast 98.4% | MDA-MB-435 melanoma 103% | MCF7 breast 99.6% | HCT-116 colon 100% | HCC-2998 colon 105% | KM12 colon 101%

COc1cc(NCCCCCNC(C)C)c2ncccc2c1
inactive: SR leukemia 82.8% and 133% | RPMI-8226 leukemia 107% and 98.1% | OVCAR-8 ovarian 104% and 89.6% | OVCAR-5 ovarian 95.2% and 86.9% | OVCAR-4 ovarian 44.4% and 45.7% | SK-OV-3 ovarian 84.3% | IGROV1 ovarian 90.3% and 60.4% | OVCAR-3 ovarian 92% | HS 578T breast 83.5% | NCI/ADR-RES ovarian 91.5% and 93.7% | T-47D breast 82.3% | MDA-MB-435 melanoma 97.8% and 106% | SW-620 colon 87.2% and 106% | MCF7 breast 85.3% and 86.4% | HCT-116 colon 96.9% and 90.3% | HCC-2998 colon 102% and 90.2% | KM12 colon 91.4%

N#CC1c2ccccc2C=CN1C(=O)c1ccccc1 (configuration not stated)
inactive: SR leukemia 91.7% and 146% | RPMI-8226 leukemia 105% and 159% | OVCAR-8 ovarian 92.7% and 85% | OVCAR-5 ovarian 110% and 87.5% | OVCAR-4 ovarian 96.8% and 89.7% | SK-OV-3 ovarian 120% and 128% | IGROV1 ovarian 101% and 73.9% | OVCAR-3 ovarian 93.6% and 95.9% | HS 578T breast 94.2% and 150% | NCI/ADR-RES ovarian 108% and 107% | T-47D breast 106% and 103% | BT-549 breast 115% and 139% | MDA-MB-435 melanoma 98.7% and 87.8% | SW-620 colon 94.8% and 103% | MCF7 breast 93.1% and 114% | HCC-2998 colon 109% and 115% | KM12 colon 107% and 91.5%

Cc1c(Cl)cc(Cl)c(N)c1Cl
inactive: SR leukemia 117% | RPMI-8226 leukemia 98.1% | OVCAR-8 ovarian 104% | OVCAR-5 ovarian 107% | OVCAR-4 ovarian 108% | SK-OV-3 ovarian 101% | IGROV1 ovarian 114% | OVCAR-3 ovarian 112% | HS 578T breast 95.3% | NCI/ADR-RES ovarian 105% | BT-549 breast 112% | MDA-MB-435 melanoma 104% | SW-620 colon 101% | MCF7 breast 98.6% | HCT-116 colon 103% | HCC-2998 colon 113% | KM12 colon 114%

OCCS
inactive: SR leukemia 90.5% | RPMI-8226 leukemia 104% | OVCAR-8 ovarian 103% | OVCAR-5 ovarian 104% | OVCAR-4 ovarian 101% | SK-OV-3 ovarian 101% | IGROV1 ovarian 110% | OVCAR-3 ovarian 105% | HS 578T breast 106% | NCI/ADR-RES ovarian 102% | T-47D breast 92.8% | BT-549 breast 134% | MDA-MB-435 melanoma 105% | SW-620 colon 109% | MCF7 breast 94.1% | HCC-2998 colon 93.9% | KM12 colon 103%

CCOC(C)=N
inactive: SR leukemia 87.4% | RPMI-8226 leukemia 92.7% | OVCAR-8 ovarian 109% | OVCAR-5 ovarian 102% | OVCAR-4 ovarian 100% | SK-OV-3 ovarian 97% | IGROV1 ovarian 151% | OVCAR-3 ovarian 110% | HS 578T breast 150% | NCI/ADR-RES ovarian 109% | T-47D breast 103% | BT-549 breast 108% | MDA-MB-435 melanoma 118% | MCF7 breast 104% | HCT-116 colon 95.1% | HCC-2998 colon 103% | KM12 colon 111%

Nc1nc(N)c2cc(S(=O)(=O)c3ccccc3)ccc2n1
inactive: SR leukemia 22% and 47.4% | RPMI-8226 leukemia 51% and 54.5% | OVCAR-8 ovarian 38% and 43.5% | OVCAR-5 ovarian 39.2% and 75.8% | OVCAR-4 ovarian 54% | SK-OV-3 ovarian 62.1% and 52.1% | IGROV1 ovarian 36.6% and 58.6% | OVCAR-3 ovarian 53.9% and 59.7% | HS 578T breast 65.8% and 73.4% | NCI/ADR-RES ovarian 41.2% and 50.2% | T-47D breast 72.7% and 59% | BT-549 breast 81.4% and 54.6% | MDA-MB-435 melanoma 33.5% and 31% | MCF7 breast 40.2% and 29.5% | HCT-116 colon 16.3% and 13.4% | HCC-2998 colon 30.6% | KM12 colon 32.5% and 28.7%

CC(C)(C)OC(=O)NCCc1ccc(N)cc1
inactive: SR leukemia 99.5% | RPMI-8226 leukemia 91.4% | OVCAR-8 ovarian 104% | OVCAR-5 ovarian 111% | OVCAR-4 ovarian 98.8% | SK-OV-3 ovarian 101% | IGROV1 ovarian 104% | OVCAR-3 ovarian 106% | HS 578T breast 96% | NCI/ADR-RES ovarian 99.2% | T-47D breast 94.8% | MDA-MB-435 melanoma 101% | SW-620 colon 97.6% | MCF7 breast 99.2% | HCT-116 colon 112% | HCC-2998 colon 107% | KM12 colon 107%

C/C=C/C(=O)OCCCCCCCCCCCC
inactive: SR leukemia 83.4% | RPMI-8226 leukemia 99.9% | OVCAR-8 ovarian 90.5% | OVCAR-5 ovarian 99.2% | OVCAR-4 ovarian 113% | SK-OV-3 ovarian 97.5% | IGROV1 ovarian 111% | OVCAR-3 ovarian 106% | HS 578T breast 107% | NCI/ADR-RES ovarian 106% | T-47D breast 90.8% | MDA-MB-435 melanoma 115% | SW-620 colon 111% | MCF7 breast 102% | HCT-116 colon 88.5% | HCC-2998 colon 130% | KM12 colon 105%

O=C(c1ccccc1)C1(Br)CCCCC1
inactive: SR leukemia 149% | RPMI-8226 leukemia 98.9% | OVCAR-8 ovarian 103% | OVCAR-5 ovarian 97% | OVCAR-4 ovarian 105% | SK-OV-3 ovarian 108% | IGROV1 ovarian 97.2% | OVCAR-3 ovarian 112% | HS 578T breast 97.3% | NCI/ADR-RES ovarian 91.5% | T-47D breast 94.7% | BT-549 breast 105% | MDA-MB-435 melanoma 105% | MCF7 breast 96% | HCT-116 colon 104% | HCC-2998 colon 101% | KM12 colon 104%

S=c1nn[nH]n1C1CCCCC1
inactive: SR leukemia 101% | RPMI-8226 leukemia 109% | OVCAR-8 ovarian 95.4% | OVCAR-5 ovarian 117% | OVCAR-4 ovarian 109% | SK-OV-3 ovarian 137% | IGROV1 ovarian 104% | OVCAR-3 ovarian 104% | HS 578T breast 95.7% | NCI/ADR-RES ovarian 112% | BT-549 breast 125% | MDA-MB-435 melanoma 102% | SW-620 colon 99.8% | MCF7 breast 101% | HCT-116 colon 101% | HCC-2998 colon 113% | KM12 colon 110%

CN(C)C(=N)N=C(N)N
inactive: SR leukemia 133% | RPMI-8226 leukemia 92.2% | OVCAR-8 ovarian 105% | OVCAR-5 ovarian 115% and 114% | OVCAR-4 ovarian 96.3% and 112% | SK-OV-3 ovarian 106% and 110% | IGROV1 ovarian 98.7% and 128% | OVCAR-3 ovarian 118% and 113% | HS 578T breast 144% | NCI/ADR-RES ovarian 105% and 111% | T-47D breast 90.5% and 102% | MDA-MB-435 melanoma 109% and 124% | SW-620 colon 108% and 105% | MCF7 breast 96.7% and 146% | HCC-2998 colon 115% | KM12 colon 100% and 108%

O=C1C=CC(n2cc(F)c(=O)[nH]c2=O)O1 (configuration not stated)
inactive: SR leukemia 13.1% | RPMI-8226 leukemia 62% | OVCAR-8 ovarian 62.3% | OVCAR-5 ovarian 128% | OVCAR-4 ovarian 74.9% | SK-OV-3 ovarian 68.2% | IGROV1 ovarian 103% | OVCAR-3 ovarian 57.5% | HS 578T breast 90.9% | NCI/ADR-RES ovarian 85.1% | T-47D breast 65.5% | MDA-MB-435 melanoma 46.4% | SW-620 colon 79.7% | MCF7 breast 30.1% | HCT-116 colon 40% | HCC-2998 colon 22.3% | KM12 colon 51.6%

CCOP(=O)(OCC)/C(C#N)=C/c1c(C)[nH]c2ccccc12
inactive: SR leukemia 94.8% | RPMI-8226 leukemia 88.8% | OVCAR-8 ovarian 94.8% | OVCAR-5 ovarian 103% | OVCAR-4 ovarian 41% | SK-OV-3 ovarian 100% | IGROV1 ovarian 105% | OVCAR-3 ovarian 105% | HS 578T breast 90.8% | NCI/ADR-RES ovarian 97.9% | T-47D breast 85.1% | MDA-MB-435 melanoma 12.9% | SW-620 colon 98.2% | MCF7 breast 96.2% | HCT-116 colon 101% | HCC-2998 colon 107% | KM12 colon 100%
